PubChem BioAssay (NCI)
Values joined by “and” are separate entries in the source; they are usually repeats but may differ in a detail not shown here. Equal entries are not always repeated. This is part of a sample that, as a whole, favours compounds with a hit. Of some 83,000 tested, about 20% had one in any assay.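 The test compound was applied at a single concentration to cells in 96-well plates for 48 hours, and percent growth was recorded.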 Active and inactive are the calls of the source. Rule for the calls: active = growth percent below 10; inactive = the rest.

What was measured:
Test in all cases: NCI-60 one-dose screen, 48 h (100 = growth as untreated, 0 = no growth, -100 = all killed)
Details in all cases: 10 µM unless noted
HCT-15 colon = tested on: HCT-15 colon
HT29 colon = tested on: HT29 colon
SNB-75 CNS = tested on: SNB-75 CNS
SNB-19 CNS = tested on: SNB-19 CNS
U251 CNS = tested on: U251 CNS
PC-3 prostate = tested on: PC-3 prostate
SK-MEL-5 melanoma = tested on: SK-MEL-5 melanoma
UACC-62 melanoma = tested on: UACC-62 melanoma
LOX IMVI melanoma = tested on: LOX IMVI melanoma
SK-MEL-28 melanoma = tested on: SK-MEL-28 melanoma
SK-MEL-2 melanoma = tested on: SK-MEL-2 melanoma
EKVX NSCLC = tested on: EKVX NSCLC
UO-31 renal = tested on: UO-31 renal
TK-10 renal = tested on: TK-10 renal
ACHN renal = tested on: ACHN renal
CAKI-1 renal = tested on: CAKI-1 renal
A498 renal = tested on: A498 renal
CCRF-CEM leukemia = tested on: CCRF-CEM leukemia
MOLT-4 leukemia = tested on: MOLT-4 leukemia
SN12C renal = tested on: SN12C renal

Row | Structure (SMILES) | growth (HCT-15 colon) | growth (HT29 colon) | growth (SNB-75 CNS) | growth (SNB-19 CNS) | growth (U251 CNS) | growth (PC-3 prostate) | growth (SK-MEL-5 melanoma) | growth (UACC-62 melanoma) | growth (LOX IMVI melanoma) | growth (SK-MEL-28 melanoma) | growth (SK-MEL-2 melanoma) | growth (EKVX NSCLC) | growth (UO-31 renal) | growth (TK-10 renal) | growth (ACHN renal) | growth (CAKI-1 renal) | growth (A498 renal) | growth (CCRF-CEM leukemia) | growth (MOLT-4 leukemia) | growth (SN12C renal)
1 | CCOC(=O)c1c(C)oc(C)c(C(=O)OCC)c1=O | 106% (inactive) and 102% (inactive) | 105% (inactive) and 106% (inactive) | 96.5% (inactive) and 99.5% (inactive) | 102% (inactive) and 90.2% (inactive) | 111% (inactive) and 101% (inactive) | 94.1% (inactive) and 88.6% (inactive) | 111% (inactive) and 104% (inactive) | 111% (inactive) and 96.6% (inactive) | 103% (inactive) and 97.3% (inactive) | 109% (inactive) and 112% (inactive) | 111% (inactive) and 112% (inactive) | 128% (inactive) and 104% (inactive) | 96.6% (inactive) and 86.9% (inactive) | 98.1% (inactive) and 106% (inactive) | 102% (inactive) and 105% (inactive) | 103% (inactive) and 95.4% (inactive) | 113% (inactive) and 117% (inactive) | 96% (inactive) and 108% (inactive) | 150% (inactive) and 80.2% (inactive) | –
2 | Cc1ncsc1CCO | 111% (inactive) and 106% (inactive) | 101% (inactive) and 95.6% (inactive) | 111% (inactive) and 91.5% (inactive) | 108% (inactive) and 103% (inactive) | 99.6% (inactive) and 99.8% (inactive) | 103% (inactive) and 98.3% (inactive) | 109% (inactive) and 98.2% (inactive) | 111% (inactive) and 95.5% (inactive) | 97.6% (inactive) and 103% (inactive) | 116% (inactive) and 104% (inactive) | 96.1% (inactive) and 107% (inactive) | 112% (inactive) and 99.6% (inactive) | 95.7% (inactive) and 89.7% (inactive) | 103% (inactive) and 89.4% (inactive) | 107% (inactive) | 101% (inactive) | – | 39.9% (inactive) and 121% (inactive) | 105% (inactive) and 116% (inactive) | 109% (inactive) and 96.6% (inactive)
3 | O=C(Nc1ccc(Cl)cc1)c1cc2ccccc2cc1O | 12.8% (inactive) and 15.8% (inactive) | 94.7% (inactive) and 8.61% (active) | 52.6% (inactive) and 53.1% (inactive) | 37.7% (inactive) and 29.6% (inactive) | 21.2% (inactive) and -8.1% (active) | 11.5% (inactive) and -13.1% (active) | 14% (inactive) and 0.898% (active) | 28.3% (inactive) and 35.1% (inactive) | 37.3% (inactive) and 12% (inactive) | 43.8% (inactive) and 45.1% (inactive) | 36.9% (inactive) and 7.35% (active) | 15.3% (inactive) and 14.6% (inactive) | 10.9% (inactive) and 4.71% (active) | 53.3% (inactive) and 8.41% (active) | 30.3% (inactive) and 31.2% (inactive) | 34.5% (inactive) and -23.4% (active) | -5.52% (active) | 17.8% (inactive) | 4.27% (active) and -8.37% (active) | –
4 | CCN(CC)CCOc1ccc(/C=N/Nc2nc3c([nH]2)c(=O)n(C)c(=O)n3C)cc1 | 97.2% (inactive) and 103% (inactive) | 99.9% (inactive) and 91.4% (inactive) | 88.4% (inactive) and 90.3% (inactive) | 98.5% (inactive) and 102% (inactive) | 98.6% (inactive) and 113% (inactive) | 99.4% (inactive) and 88.5% (inactive) | 102% (inactive) and 107% (inactive) | 94.2% (inactive) and 99.8% (inactive) | 104% (inactive) and 92.3% (inactive) | 115% (inactive) and 112% (inactive) | 102% (inactive) and 107% (inactive) | 99.1% (inactive) and 95.8% (inactive) | 80.8% (inactive) and 79.6% (inactive) | 94.2% (inactive) and 101% (inactive) | 102% (inactive) and 94.6% (inactive) | 118% (inactive) and 85.6% (inactive) | – | 83.5% (inactive) and 103% (inactive) | 88.4% (inactive) and 102% (inactive) | 98.9% (inactive) and 96.5% (inactive)
